# Results taken from PubChem BioAssay.
# Several values for one entry are separate records, joined by “and”; a condition that tells them apart may be missing. Equal entries are not always repeated. For some of these results: Results with a measured potency or affinity are listed apart. Activity calls are given as the source filed them. Cut-off read from the data, not from the text of the source, unless noted: active = parasite load remaining mostly below about 12% (no sharp cut-off); inactive = mostly above about 10%.
# How the values were obtained:
# [1] = blockers of polyQ-driven CASP3 activation – cell-based (AID 1583); conditions: polyglutamine-induced caspase-3 activation, cell assay; stronger effect = higher value;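 tested at 10 µM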
# [2] = yeast 75Q aggregation reduction – 75Q-TubU reporter (AID 1593); conditions: Yeast 75Q polyglutamine aggregation reporter
# [3] = restoration of touch response, mutant HTT neurons – whole organism, C. elegans mechanosensory neurons, N-terminal huntingtin (AID 1599); conditions: C. elegans polyQ-huntingtin mechanosensory neurons, stronger effect = higher value
# [4] = blockers of cytochrome c efflux from mitochondria – biochemical, purified mitochondria (AID 1603); conditions: stronger effect = lower value;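 note: mouse liver mitochondria challenged with calcium chloride; signal normalized to the plate average as 100%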
# [5] = polyglutamine aggregate formation blockers (AID 1604); conditions: polyglutamine-induced protein aggregation inhibition assay; stronger effect = higher value; tested at 2.5 µM
# [6] = glutamate transport activators, MN-1 cells, MN-1 cell line (AID 1612); conditions: MN-1 motor neuron cells, stronger effect = higher value;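 note: tested at 1 µM final; 0% = mean of DMSO vehicle wells on each plate; positive means more glutamate uptake than control and negative means less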
# [7] = GFP-Q80 aggregate reduction, neuronal-like cells, cell-based, NGF-treated PC12, GFPQ80 (AID 1614); conditions: PC12 NGF-treated GFP-polyQ80 inclusion reduction;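 note: lower means fewer inclusions and 0 means no inclusions at all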
# [8] = 75Q-TubH aggregate inhibition, S. cerevisiae, yeast (AID 1616); conditions: S. cerevisiae 75Q-TubH polyglutamine aggregation suppression; stronger effect = higher value
# [9] = P. berghei load reduction in hepatocytes – cell-based, HepG2, luciferase luminescence, HepG2 viability, primary screen (AID 624349);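 note: 100% = mean of DMSO negative control wells on the same plate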; conditions: P. berghei liver stage in HepG2, luciferase luminescence, concentration not given here; parasite load remaining: stronger effect = lower value; viability: measured here: HepG2 viability without parasites
# [10] = EMT-state selective cytotoxicity in co-culture – imaging, PC-3E GFP, TEM4-18 mCherry, primary screen (AID 1345086;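 active = compounds killing one labelled cell type while sparing the other, by normalised counts and ratio limits, not self-fluorescent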;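 for all read-outs here: cells exposed to compound for 72 h before imaging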;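 for red/green cell ratio (normalised): normalised mesenchymal count divided by normalised epithelial count so high means epithelial killing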); conditions: PC-3E GFP / TEM4-18 mCherry co-culture, imaging cell counts, at 1 µM; for red/green cell ratio (normalised): actives lie on both sides, counts scaled to control wells, 1 = unselective
# [11] = viability loss with induced miR-34 in A549 – imaging, A549 dox-inducible miR-34, nuclei and caspase counts, primary screen (AID 1347080;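 active = compounds whose cell count with miR-34 switched on is under 0.7 times the count with it off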); conditions: A549 miR-34 inducible, Hoechst nuclei count, 48 h
# [12] = measured here: epithelial PC-3E GFP cell survival
# [13] = measured here: mesenchymal TEM4-18 mCherry cell survival
# [14] = stronger effect = lower value, cell number ratio, induced over uninduced
# [15] = measured here: relative caspase fold change +Dox/-Dox
# [16] = measured here: total cells with miR-34 induction, stronger effect = lower value
# [17] = measured here: total cells without miR-34 induction
SMILES,inhibition [1] [%],score [2],rescue above control [3],cytochrome c release ratio [4],inhibition of aggregation [5] [%],glutamate uptake change [6] [%],inclusion score [7],aggregation suppression score [8],parasite load remaining [9],viability [9],red/green cell ratio (normalised) [10],"normalised cell number [10, 12]","normalised cell number [10, 13]","fold change [11, 14]","fold change [11, 15]","cell count [11, 16]","cell count [11, 17]"
CCC(=O)O[C@]1(C(=O)CCl)[C@@H](C)CC2C3CCC4=CC(=O)C=C[C@]4(C)[C@@]3(F)[C@@H](O)C[C@@]21C (some centres not stated),-7.85,0.96,0.61,1.1,51,19.7,2,1.08,202% (inactive) and 73.8% (inactive),86% and 95.6%,1.11 (inactive),1.12,1.25,0.913 (inactive),3.26,7630,8360
CO[C@H]1C[C@H](O[C@H]2[C@H](C)[C@@H](OC3O[C@H](C)C[C@H](N(C)C)[C@H]3O)[C@@H](C)C[C@]3(CO3)C(=O)[C@H](C)[C@@H](O)[C@@H](C)[C@@H](C)OC(=O)[C@@H]2C)O[C@@H](C)[C@@H]1O (some centres not stated),27,1.24,28.2,0.97,7.94,5.06,2,1.24,283% (inactive) and 48.5% (inactive),76% and 96.5%,1.12 (inactive),0.84,0.94,0.824 (inactive),2.52,10700,13000
C[N+]1(C)C2CC[C@H]1CC(OC(=O)C(O)c1ccccc1)C2 (some centres not stated),5.29,1.53,12.1,0.9,65.1,-16.5,2,1.36,95.8% (inactive) and 69.2% (inactive),75.7% and 100%,0.83 (inactive),1.16,0.97,0.874 (inactive),1.28,10300,11800
O=c1[nH]c(=O)n(C2C[C@@H](O)[C@@H](CO)O2)cc1F (some centres not stated),-9.47,1.23,-12.2,0.97,28.2,1.59,2,1.24,79.5% (inactive) and 36% (inactive),108%,0.79 (inactive),0.79,0.62,1.13 (inactive),1.5,4220,3730
C=C[C@@]1(C)CC(=O)[C@@]2(O)[C@](C)(O1)[C@@H](OC(C)=O)[C@@H](O)C1C(C)(C)CC[C@H](O)[C@@]12C (some centres not stated),4.06,1.39,0.33,0.91,15.4,15.8,1,1.2,150% (inactive) and 45.5% (inactive),93.3% and 96.7%,1 (inactive),1.25,1.26,0.888 (inactive),3.59,11900,13400
CC(COc1ccccc1)NC(C)[C@H](O)c1ccc(O)cc1 (some centres not stated),-10.5,1.07,-0.43,0.93,67.5,5.98,2,0.981,58.3% (inactive),72.5% and 101%,1.11 (inactive),1.16,1.29,0.796 (inactive),1.19,10800,13600
CC(=O)OCC(=O)[C@H]1CCC2C3CCC4=CC(=O)CC[C@]4(C)C3CC[C@@]21C (some centres not stated),-3.1,0.92,-2.35,1.07,63.5,23,2.5,0.669,44.3% (inactive),97.7%,1.09 (inactive),1.34,1.47,0.848 (inactive),2.3,9410,11100
CO[C@@]1(NC(=O)CSCC#N)C(=O)N2C(C(=O)O)=C(CSc3nnnn3C)CSC21 (some centres not stated),20.8,1.29,-0.81,0.56,33.3,-5.52,2,1.5,99.4% (inactive) and 54.5% (inactive),73% and 111%,0.89 (inactive),1.07,0.95,0.923 (inactive),3.61,12200,13200
CC1(C)O[C@@H]2CC3C4C[C@H](F)C5=CC(=O)CC[C@]5(C)C4[C@@H](O)C[C@]3(C)[C@]2(C(=O)CO)O1 (some centres not stated),6.64,1.49,7.14,1.08,66.7,17,2.5,0.898,151% (inactive) and 47.9% (inactive),68.8% and 102%,1.21 (inactive),1.17,1.42,0.854 (inactive),2.6,7720,9050
C[C@]12C=CC(=O)C=C1CCC1C2C(=O)C[C@@]2(C)C1CC[C@]2(O)C(=O)CO (some centres not stated),10.6,1.16,5.79,0.79,-17.6,-8.9,2,1.29,71.9% (inactive) and 35.5% (inactive),73% and 91%,1.16 (inactive),0.94,1.1,0.854 (inactive),2.55,10500,12300
CC(=O)O[C@]1(C(C)=O)CCC2C3C[C@H](C)C4=CC(=O)CC[C@]4(C)C3CC[C@@]21C (some centres not stated),28.3,0.63,2.76,1.2,59.1,30.6,2.5,0.615,76.4% (inactive) and 20.6% (inactive),71.8% and 85.5%,1.21 (inactive),1.07,1.3,0.945 (inactive),3.26,8680,9190
